# Data published in publication PMC7862700, “An all-to-all approach to the identification of sequence-specific readers for epigenetic DNA modifications on cytosine”.
# What was measured:
# Assay in all cases: DAPPL (digital affinity profiling via proximity ligation, sequencing); 10 mM Tris-HCl pH 7.5, 50 mM NaCl, 1 mM DTT, 4% glycerol, room temperature, 30 min; GST-TFs on glutathione beads, 16-mer random dsDNA library, 0.1% formaldehyde crosslink after washing; high values mean tight binding
# FLI1 = biological target: T1, FLI1 (Homo sapiens, UniProt Q01543 1-452); details: protein: recombinant; tags: N-terminal GST; dsDNA, one strand shown
# T1 sequence: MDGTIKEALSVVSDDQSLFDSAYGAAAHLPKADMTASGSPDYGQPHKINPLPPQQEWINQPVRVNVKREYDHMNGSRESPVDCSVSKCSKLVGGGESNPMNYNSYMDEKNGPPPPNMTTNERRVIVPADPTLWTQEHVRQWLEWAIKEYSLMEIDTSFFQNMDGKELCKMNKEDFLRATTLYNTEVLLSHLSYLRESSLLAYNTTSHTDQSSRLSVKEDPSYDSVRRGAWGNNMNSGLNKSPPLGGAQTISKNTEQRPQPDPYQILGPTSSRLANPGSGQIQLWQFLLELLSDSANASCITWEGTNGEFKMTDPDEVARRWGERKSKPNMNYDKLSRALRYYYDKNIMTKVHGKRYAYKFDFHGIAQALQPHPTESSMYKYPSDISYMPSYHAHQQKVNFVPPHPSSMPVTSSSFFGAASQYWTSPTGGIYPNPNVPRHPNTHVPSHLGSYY
# Method in brief: (§1)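 Human transcription factors carrying a GST fusion were produced in yeast, bound to glutathione beads, tagged with DNA barcodes and pooled together with a tag-only sample. Each pool was held with 200 nmole of a random double-stranded 16-mer DNA library in Tris/NaCl/DTT/glycerol buffer for 30 min at room temperature, then washed, crosslinked in 0.1% formaldehyde, proximity-ligated with BsaI/T4 ligase (1 h, 37 °C), PCR-amplified and sequenced on an Illumina NextSeq500. Binding signal is the read frequency of each hexamer for a given factor divided by its frequency in the tag-only sample.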
# ELK1 = biological target: T2, ELK1 (Homo sapiens, UniProt P19419 1-428); details: protein: recombinant; tags: N-terminal GST; dsDNA, one strand shown
# T2 sequence: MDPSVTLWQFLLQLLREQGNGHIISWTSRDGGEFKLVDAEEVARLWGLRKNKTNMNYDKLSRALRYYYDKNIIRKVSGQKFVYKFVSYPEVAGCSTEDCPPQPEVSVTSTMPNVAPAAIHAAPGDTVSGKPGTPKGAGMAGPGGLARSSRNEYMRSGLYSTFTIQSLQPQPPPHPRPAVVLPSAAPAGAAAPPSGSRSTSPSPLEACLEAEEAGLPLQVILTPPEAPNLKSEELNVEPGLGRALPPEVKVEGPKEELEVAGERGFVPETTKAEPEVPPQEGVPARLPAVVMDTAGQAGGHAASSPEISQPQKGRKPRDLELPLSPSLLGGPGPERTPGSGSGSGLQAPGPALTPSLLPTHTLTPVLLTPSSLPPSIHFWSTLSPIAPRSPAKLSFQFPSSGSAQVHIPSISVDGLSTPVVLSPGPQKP
# Method in brief: as §1
# GABPA = biological target: T3, GABPA (Homo sapiens, UniProt Q06546 1-454); details: protein: recombinant; tags: N-terminal GST; dsDNA, one strand shown
# T3 sequence: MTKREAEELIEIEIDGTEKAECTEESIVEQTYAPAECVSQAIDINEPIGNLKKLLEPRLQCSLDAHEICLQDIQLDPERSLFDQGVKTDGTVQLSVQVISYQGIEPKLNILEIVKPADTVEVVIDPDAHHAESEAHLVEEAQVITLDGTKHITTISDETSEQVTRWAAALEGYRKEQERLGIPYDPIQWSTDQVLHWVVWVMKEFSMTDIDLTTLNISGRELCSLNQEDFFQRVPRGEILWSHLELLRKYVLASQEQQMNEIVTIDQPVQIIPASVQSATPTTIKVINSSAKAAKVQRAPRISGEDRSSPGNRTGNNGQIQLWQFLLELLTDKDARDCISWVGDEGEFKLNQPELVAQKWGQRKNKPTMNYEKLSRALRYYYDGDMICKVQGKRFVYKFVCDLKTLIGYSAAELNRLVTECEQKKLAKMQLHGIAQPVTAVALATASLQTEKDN
# Method in brief: as §1
# ERG = biological target: T4, ERG (Homo sapiens, UniProt P11308 1-479); details: protein: recombinant; tags: N-terminal GST; dsDNA, one strand shown
# T4 sequence: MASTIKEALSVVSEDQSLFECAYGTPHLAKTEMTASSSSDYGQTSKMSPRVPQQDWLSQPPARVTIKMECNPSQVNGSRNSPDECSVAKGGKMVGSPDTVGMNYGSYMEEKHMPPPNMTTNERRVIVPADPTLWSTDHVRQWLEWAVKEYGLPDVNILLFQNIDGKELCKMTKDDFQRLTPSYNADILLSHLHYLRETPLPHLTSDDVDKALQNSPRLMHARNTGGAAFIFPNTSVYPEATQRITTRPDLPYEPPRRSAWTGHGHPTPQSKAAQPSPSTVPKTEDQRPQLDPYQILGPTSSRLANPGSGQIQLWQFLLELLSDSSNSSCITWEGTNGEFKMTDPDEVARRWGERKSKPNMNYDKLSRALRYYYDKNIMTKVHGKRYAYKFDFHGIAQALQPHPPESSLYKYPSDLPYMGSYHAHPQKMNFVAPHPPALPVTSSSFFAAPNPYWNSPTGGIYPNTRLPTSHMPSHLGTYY
# Method in brief: as §1
# ELF1 = ELF1 (Homo sapiens, UniProt P32519 1-619); details: protein: recombinant; tags: N-terminal GST; dsDNA, one strand shown
# Method in brief: as §1
# EHF = biological target: T5, EHF (Homo sapiens, UniProt Q9NZC4 1-300); details: protein: recombinant; tags: N-terminal GST; dsDNA, one strand shown
# T5 sequence: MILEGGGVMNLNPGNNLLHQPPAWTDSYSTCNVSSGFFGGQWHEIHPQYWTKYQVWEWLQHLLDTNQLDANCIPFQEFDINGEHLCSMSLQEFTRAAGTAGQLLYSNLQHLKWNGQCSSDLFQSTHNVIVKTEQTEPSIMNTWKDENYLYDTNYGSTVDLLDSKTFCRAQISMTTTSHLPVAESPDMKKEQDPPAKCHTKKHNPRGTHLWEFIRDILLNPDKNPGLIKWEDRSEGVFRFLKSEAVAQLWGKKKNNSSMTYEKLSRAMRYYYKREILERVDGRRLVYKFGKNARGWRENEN
# Method in brief: as §1
# SPI1 = SPI1 (Homo sapiens, UniProt P17947 1-270); details: protein: recombinant; tags: N-terminal GST; dsDNA, one strand shown
# Method in brief: as §1
# SPIB = SPIB (Homo sapiens, UniProt Q01892 1-262); details: protein: recombinant; tags: N-terminal GST; dsDNA, one strand shown
# Method in brief: as §1
# ELK3 = biological target: T6, ELK3 (Homo sapiens, UniProt P41970 1-407); details: protein: recombinant; tags: N-terminal GST; dsDNA, one strand shown
# T6 sequence: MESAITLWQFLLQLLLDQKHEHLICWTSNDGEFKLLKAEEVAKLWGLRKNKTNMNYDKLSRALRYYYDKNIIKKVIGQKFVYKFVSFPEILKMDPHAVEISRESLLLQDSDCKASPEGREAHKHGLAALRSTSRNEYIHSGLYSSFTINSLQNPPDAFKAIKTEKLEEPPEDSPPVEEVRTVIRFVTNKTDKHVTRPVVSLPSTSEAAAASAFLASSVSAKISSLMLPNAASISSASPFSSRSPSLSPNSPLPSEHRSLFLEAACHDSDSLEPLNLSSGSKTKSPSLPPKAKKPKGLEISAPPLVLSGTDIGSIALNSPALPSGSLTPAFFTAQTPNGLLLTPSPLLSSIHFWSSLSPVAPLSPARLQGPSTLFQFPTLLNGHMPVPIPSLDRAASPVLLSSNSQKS
# Method in brief: as §1
# FEV = biological target: T7, FEV (Homo sapiens, UniProt Q99581 1-238); details: protein: recombinant; tags: N-terminal GST; dsDNA, one strand shown
# T7 sequence: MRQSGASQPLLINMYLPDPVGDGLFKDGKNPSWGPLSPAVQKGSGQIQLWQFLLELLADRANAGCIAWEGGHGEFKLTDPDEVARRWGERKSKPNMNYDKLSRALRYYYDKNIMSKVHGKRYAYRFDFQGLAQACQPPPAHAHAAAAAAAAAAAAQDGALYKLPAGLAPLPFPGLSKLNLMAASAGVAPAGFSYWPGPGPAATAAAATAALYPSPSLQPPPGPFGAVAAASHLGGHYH
# Method in brief: as §1
# ETV5 = ETV5 (Homo sapiens, UniProt P41161 1-510); details: protein: recombinant; tags: N-terminal GST; dsDNA, one strand shown
# Method in brief: as §1
# HSF1 = HSF1 (Homo sapiens, UniProt Q00613 1-529); details: protein: recombinant; tags: N-terminal GST; chain copies: 3; dsDNA, one strand shown
# Method in brief: as §1
# SPIC = biological target: T8, SPIC (Homo sapiens, UniProt Q8N5J4 1-248); details: protein: recombinant; tags: N-terminal GST; dsDNA, one strand shown
# T8 sequence: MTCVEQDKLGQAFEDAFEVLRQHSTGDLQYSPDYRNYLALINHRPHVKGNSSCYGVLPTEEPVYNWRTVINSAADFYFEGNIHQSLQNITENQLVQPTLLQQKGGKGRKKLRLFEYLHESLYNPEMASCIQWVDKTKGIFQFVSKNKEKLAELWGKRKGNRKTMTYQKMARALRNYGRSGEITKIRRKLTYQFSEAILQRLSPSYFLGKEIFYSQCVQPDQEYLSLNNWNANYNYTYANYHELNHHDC
# Method in brief: as §1
# ELF4 = ELF4 (Homo sapiens, UniProt Q99607 1-663); details: protein: recombinant; tags: N-terminal GST; dsDNA, one strand shown
# Method in brief: as §1
# ELK4 = biological target: T9, ELK4 (Homo sapiens, UniProt P28324-2 1-405); details: protein: recombinant; tags: N-terminal GST; dsDNA, one strand shown
# T9 sequence: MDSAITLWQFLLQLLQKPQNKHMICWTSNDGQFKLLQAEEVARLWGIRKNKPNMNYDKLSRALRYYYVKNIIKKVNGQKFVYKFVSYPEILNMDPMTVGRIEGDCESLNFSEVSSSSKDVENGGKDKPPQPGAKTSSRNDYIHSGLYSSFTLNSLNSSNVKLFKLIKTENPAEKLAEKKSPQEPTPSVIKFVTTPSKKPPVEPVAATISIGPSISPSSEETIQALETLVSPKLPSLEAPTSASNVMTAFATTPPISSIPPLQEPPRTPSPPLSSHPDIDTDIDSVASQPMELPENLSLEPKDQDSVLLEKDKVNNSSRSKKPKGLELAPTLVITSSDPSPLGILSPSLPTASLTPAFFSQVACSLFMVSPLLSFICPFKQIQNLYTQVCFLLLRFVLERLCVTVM
# Method in brief: as §1
# ETV2 = biological target: T10, ETV2 (Homo sapiens, UniProt O00321 1-342); details: protein: recombinant; tags: N-terminal GST; dsDNA, one strand shown
# T10 sequence: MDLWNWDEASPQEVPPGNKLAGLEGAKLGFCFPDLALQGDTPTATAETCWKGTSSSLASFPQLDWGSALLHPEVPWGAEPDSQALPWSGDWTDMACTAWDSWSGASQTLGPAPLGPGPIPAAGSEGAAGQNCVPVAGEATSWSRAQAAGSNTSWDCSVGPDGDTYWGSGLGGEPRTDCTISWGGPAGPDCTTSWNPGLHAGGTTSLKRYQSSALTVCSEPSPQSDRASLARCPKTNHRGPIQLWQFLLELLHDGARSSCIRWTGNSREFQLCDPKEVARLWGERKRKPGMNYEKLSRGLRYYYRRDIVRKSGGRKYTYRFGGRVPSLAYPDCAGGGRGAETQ
# Method in brief: as §1
# ELF3 = biological target: T11, ELF3 (Homo sapiens, UniProt P78545 1-371); details: protein: recombinant; tags: N-terminal GST; dsDNA, one strand shown
# T11 sequence: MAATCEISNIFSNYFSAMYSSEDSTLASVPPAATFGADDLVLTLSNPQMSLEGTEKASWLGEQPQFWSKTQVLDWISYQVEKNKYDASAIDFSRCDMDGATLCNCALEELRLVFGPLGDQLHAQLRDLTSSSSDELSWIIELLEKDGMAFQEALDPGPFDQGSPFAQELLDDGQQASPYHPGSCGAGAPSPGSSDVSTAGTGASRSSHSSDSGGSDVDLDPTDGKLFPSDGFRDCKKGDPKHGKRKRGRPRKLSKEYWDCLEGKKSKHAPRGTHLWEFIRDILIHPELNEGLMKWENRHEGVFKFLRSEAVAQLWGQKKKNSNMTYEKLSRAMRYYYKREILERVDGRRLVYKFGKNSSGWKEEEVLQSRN
# Method in brief: as §1
# CRX = CRX (Homo sapiens, UniProt O43186 1-299); details: protein: recombinant; tags: N-terminal GST; dsDNA, one strand shown
# Method in brief: as §1
# ETV1 = ETV1 (Homo sapiens, UniProt P50549 1-477); details: protein: recombinant; tags: N-terminal GST; dsDNA, one strand shown
# Method in brief: as §1
# ELF4, sequence (Q99607 whole entry): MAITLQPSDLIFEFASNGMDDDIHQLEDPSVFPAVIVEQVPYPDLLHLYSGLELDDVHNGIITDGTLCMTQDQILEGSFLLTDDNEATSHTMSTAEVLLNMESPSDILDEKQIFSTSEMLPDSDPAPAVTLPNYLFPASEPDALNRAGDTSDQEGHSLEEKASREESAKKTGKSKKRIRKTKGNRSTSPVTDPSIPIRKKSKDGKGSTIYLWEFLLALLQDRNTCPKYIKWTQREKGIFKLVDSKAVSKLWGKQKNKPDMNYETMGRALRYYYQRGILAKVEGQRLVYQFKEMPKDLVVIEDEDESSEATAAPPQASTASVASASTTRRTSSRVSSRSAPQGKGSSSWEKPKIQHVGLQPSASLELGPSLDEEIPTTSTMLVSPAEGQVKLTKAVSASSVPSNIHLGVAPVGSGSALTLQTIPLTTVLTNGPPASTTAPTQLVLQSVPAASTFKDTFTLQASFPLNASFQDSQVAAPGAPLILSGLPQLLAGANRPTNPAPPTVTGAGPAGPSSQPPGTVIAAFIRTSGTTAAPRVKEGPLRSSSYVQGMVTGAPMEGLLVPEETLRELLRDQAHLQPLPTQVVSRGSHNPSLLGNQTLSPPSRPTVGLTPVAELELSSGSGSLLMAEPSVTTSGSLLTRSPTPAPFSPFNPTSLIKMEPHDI
# ETV1, sequence (P50549 whole entry): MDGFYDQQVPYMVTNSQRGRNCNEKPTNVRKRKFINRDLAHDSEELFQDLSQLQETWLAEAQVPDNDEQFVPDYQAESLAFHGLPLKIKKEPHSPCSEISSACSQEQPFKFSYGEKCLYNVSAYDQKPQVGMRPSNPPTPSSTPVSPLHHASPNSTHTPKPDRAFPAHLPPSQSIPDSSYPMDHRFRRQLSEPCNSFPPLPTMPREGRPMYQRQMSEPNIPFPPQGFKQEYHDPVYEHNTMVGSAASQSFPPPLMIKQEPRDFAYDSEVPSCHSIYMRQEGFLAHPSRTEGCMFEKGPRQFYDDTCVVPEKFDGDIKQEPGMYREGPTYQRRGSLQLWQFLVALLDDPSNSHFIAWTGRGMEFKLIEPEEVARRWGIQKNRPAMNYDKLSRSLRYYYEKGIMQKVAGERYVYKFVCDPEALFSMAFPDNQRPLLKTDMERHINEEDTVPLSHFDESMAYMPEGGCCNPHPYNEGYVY
# ETV5, sequence (P41161 whole entry): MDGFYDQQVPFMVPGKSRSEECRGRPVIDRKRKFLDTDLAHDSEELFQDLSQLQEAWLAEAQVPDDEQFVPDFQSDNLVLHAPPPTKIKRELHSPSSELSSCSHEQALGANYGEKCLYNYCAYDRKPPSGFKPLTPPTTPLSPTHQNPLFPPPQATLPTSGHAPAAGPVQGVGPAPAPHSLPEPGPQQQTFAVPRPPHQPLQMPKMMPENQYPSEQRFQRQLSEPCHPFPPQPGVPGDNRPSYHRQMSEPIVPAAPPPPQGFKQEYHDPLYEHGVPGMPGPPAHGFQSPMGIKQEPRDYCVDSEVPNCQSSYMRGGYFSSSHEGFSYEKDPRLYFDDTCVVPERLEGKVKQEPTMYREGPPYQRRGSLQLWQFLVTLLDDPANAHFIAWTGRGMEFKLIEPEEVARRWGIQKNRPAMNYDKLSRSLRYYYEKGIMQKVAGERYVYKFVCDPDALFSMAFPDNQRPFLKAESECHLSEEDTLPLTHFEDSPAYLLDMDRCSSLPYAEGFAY
# CRX, sequence (O43186 whole entry): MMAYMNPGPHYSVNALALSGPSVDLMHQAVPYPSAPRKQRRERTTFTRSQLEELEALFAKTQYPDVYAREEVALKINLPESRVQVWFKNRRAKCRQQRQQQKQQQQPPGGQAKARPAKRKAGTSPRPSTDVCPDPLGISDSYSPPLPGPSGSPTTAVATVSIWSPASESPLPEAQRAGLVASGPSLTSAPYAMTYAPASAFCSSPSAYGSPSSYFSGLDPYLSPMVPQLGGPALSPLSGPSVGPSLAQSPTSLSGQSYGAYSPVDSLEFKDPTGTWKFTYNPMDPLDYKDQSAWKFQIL
# SPIB, sequence (Q01892 whole entry): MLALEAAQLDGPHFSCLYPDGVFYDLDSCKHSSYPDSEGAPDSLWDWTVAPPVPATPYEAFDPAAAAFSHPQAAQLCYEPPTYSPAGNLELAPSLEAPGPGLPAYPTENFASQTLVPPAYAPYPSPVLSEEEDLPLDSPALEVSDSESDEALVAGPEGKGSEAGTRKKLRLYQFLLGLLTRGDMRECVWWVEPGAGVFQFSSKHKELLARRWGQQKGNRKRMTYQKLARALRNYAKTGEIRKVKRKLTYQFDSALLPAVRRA
# ELF1, sequence (P32519 whole entry): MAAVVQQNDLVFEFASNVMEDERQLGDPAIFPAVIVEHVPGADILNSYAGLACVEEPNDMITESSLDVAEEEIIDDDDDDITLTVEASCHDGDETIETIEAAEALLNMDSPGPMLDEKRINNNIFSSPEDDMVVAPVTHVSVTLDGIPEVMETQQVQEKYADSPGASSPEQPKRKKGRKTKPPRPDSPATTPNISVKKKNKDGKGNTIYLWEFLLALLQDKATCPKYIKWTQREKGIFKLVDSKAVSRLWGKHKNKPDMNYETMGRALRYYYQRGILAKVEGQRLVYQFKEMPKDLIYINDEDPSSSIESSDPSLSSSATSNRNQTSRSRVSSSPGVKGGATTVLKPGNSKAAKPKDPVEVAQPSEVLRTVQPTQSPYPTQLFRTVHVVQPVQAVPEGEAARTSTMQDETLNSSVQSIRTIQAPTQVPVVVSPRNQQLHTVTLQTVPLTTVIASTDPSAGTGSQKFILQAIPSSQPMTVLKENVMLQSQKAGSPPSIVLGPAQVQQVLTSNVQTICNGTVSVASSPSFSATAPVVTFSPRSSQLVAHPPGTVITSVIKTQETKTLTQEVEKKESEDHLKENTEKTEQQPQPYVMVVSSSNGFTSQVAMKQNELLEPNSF
# HSF1, sequence (Q00613 whole entry): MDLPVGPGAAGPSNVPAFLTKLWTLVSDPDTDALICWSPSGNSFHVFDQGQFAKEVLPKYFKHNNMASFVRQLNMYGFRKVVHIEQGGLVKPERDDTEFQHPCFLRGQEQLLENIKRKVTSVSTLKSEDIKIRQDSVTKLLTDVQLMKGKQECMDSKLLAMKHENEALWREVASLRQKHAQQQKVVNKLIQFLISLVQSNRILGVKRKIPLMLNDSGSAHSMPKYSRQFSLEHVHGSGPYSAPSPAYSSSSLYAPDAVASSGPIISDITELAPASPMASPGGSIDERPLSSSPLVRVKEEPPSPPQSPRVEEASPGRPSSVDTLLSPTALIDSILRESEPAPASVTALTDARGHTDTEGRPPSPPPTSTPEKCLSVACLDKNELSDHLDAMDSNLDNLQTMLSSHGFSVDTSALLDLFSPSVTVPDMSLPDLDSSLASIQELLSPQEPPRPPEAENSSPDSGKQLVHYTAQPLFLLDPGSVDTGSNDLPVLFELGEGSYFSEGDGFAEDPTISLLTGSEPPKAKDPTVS
sequence,measurement,setting,value
AAAATA,binding signal,FLI1,"1.17 fold enrichment (6-mer frequency, TF over GST control)"
same,binding signal,ELK1,"1.12 fold enrichment (6-mer frequency, TF over GST control)"
same,binding signal,GABPA,"1.18 fold enrichment (6-mer frequency, TF over GST control)"
same,binding signal,ERG,"1.19 fold enrichment (6-mer frequency, TF over GST control)"
same,binding signal,ELF1,"1.19 fold enrichment (6-mer frequency, TF over GST control)"
same,binding signal,EHF,"1.13 fold enrichment (6-mer frequency, TF over GST control)"
same,binding signal,SPI1,"1.18 fold enrichment (6-mer frequency, TF over GST control)"
same,binding signal,SPIB,"1.23 fold enrichment (6-mer frequency, TF over GST control)"
same,binding signal,ELK3,"1.17 fold enrichment (6-mer frequency, TF over GST control)"
same,binding signal,FEV,"1.15 fold enrichment (6-mer frequency, TF over GST control)"
same,binding signal,ETV5,"1.17 fold enrichment (6-mer frequency, TF over GST control)"
same,binding signal,HSF1,"1.34 fold enrichment (6-mer frequency, TF over GST control)"
same,binding signal,SPIC,"1.16 fold enrichment (6-mer frequency, TF over GST control)"
same,binding signal,ELF4,"1.17 fold enrichment (6-mer frequency, TF over GST control)"
same,binding signal,ELK4,"1.19 fold enrichment (6-mer frequency, TF over GST control)"
same,binding signal,ETV2,"1.21 fold enrichment (6-mer frequency, TF over GST control)"
same,binding signal,ELF3,"1.06 fold enrichment (6-mer frequency, TF over GST control)"
same,binding signal,CRX,"1.35 fold enrichment (6-mer frequency, TF over GST control)"
same,binding signal,ETV1,"1.1 fold enrichment (6-mer frequency, TF over GST control)"
